Assay results taken from PubChem BioAssay (EPA / NIEHS).
Results filed as inconclusive are left out. The source made the active and inactive calls. How the source made its calls: active means hit-call score of the fitted dose curve at least 0.9, where 1 is the maximum; inconclusive means response in the unintended direction; inactive means score below 0.9.

Key:
[1] = molecular target: human Serotonin, 5-Hydroxytryptamine Receptor 7 (5HT7), HTR7 (gene 3363) (UniProt P34969); assay: NVS_GPCR_h5HT7: NovaScreen (NVS) G Protein-Coupled Receptor Assay for human Serotonin, 5-Hydroxytryptamine Receptor 7 (5HT7) (AID 2283255);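 further: hits reduce specific radioligand binding relative to DMSO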
Chain of human Serotonin, 5-Hydroxytryptamine Receptor 7 (5HT7), HTR7 (gene 3363) (P34969 whole entry, looked up): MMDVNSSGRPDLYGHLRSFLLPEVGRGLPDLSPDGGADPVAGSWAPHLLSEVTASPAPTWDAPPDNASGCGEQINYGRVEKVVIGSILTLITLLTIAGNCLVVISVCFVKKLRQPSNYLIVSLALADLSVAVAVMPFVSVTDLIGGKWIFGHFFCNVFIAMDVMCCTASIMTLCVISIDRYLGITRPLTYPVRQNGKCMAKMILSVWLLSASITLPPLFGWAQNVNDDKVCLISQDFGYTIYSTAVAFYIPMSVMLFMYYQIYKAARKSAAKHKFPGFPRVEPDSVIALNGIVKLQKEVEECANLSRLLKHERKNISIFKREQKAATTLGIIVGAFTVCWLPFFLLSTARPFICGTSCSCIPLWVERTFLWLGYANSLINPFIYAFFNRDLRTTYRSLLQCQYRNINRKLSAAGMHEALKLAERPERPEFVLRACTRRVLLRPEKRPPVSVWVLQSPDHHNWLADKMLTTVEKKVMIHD
Outline: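 Radioligand displacement on membranes from CHO cells expressing human 5HT7, 1 h incubation, filter-based scintillation counting. Primary screen used a single 25 uM concentration in duplicate; actives were followed up in concentration series.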

[2] = molecular target: human Serotonin, 5-Hydroxytryptamine Receptor 6 (5HT6), HTR6 (gene 3362) (UniProt P50406); assay: NVS_GPCR_h5HT6: NovaScreen (NVS) G Protein-Coupled Receptor Assay for human Serotonin, 5-Hydroxytryptamine Receptor 6 (5HT6) (AID 2283253)
Chain of human Serotonin, 5-Hydroxytryptamine Receptor 6 (5HT6), HTR6 (gene 3362) (P50406 whole entry, looked up): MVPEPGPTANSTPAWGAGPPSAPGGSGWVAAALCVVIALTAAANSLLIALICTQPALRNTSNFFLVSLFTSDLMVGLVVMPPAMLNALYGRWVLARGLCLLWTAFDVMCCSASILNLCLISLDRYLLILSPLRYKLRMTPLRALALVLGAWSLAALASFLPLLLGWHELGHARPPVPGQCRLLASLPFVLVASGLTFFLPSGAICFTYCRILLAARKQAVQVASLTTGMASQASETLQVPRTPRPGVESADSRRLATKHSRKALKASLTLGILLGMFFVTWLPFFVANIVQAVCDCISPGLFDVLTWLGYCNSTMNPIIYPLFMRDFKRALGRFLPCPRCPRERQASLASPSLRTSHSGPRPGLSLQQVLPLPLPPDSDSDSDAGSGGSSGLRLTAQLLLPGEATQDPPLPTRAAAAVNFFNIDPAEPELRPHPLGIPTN
Outline: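 Radioligand binding to 5HT6 in HEK293-derived membranes, cell-free, 1 h after dosing; bound ligand measured by filter-based scintillation counting. Primary screen in duplicate at 25 uM; actives retested in concentration series.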

[3] = molecular target: human Adenosine A1 Receptor (AdoRA1), ADORA1 (gene 134) (UniProt P30542); assay: NVS_GPCR_hAdoRA1: NovaScreen (NVS) G Protein-Coupled Receptor Assay for human Adenosine A1 Receptor (AdoRA1) (AID 2283254)
Chain of human Adenosine A1 Receptor (AdoRA1), ADORA1 (gene 134) (P30542 whole entry, looked up): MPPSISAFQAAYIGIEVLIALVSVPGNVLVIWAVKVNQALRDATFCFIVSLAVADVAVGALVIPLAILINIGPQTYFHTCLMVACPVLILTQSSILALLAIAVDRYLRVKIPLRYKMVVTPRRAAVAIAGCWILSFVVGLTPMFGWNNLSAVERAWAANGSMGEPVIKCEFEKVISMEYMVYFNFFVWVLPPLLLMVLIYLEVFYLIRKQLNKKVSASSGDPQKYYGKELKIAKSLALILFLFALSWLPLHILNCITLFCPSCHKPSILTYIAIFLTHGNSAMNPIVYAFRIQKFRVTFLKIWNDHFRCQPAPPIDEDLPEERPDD
Outline: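 Membranes from human cortical tissue were incubated with radioligand and test chemical for 1 hour, then filtered and counted. Activity was taken as signal loss relative to DMSO, screened at 25 uM in duplicate before concentration-response follow-up.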

[4] = molecular target: human Adenosine A2a Receptor (AdoRA2a), ADORA2A (gene 135) (UniProt P29274); assay: NVS_GPCR_hAdoRA2a: NovaScreen (NVS) G Protein-Coupled Receptor Assay for human Adenosine A2a Receptor (AdoRA2a) (AID 2283256)
Chain of human Adenosine A2a Receptor (AdoRA2a), ADORA2A (gene 135) (P29274 whole entry, looked up): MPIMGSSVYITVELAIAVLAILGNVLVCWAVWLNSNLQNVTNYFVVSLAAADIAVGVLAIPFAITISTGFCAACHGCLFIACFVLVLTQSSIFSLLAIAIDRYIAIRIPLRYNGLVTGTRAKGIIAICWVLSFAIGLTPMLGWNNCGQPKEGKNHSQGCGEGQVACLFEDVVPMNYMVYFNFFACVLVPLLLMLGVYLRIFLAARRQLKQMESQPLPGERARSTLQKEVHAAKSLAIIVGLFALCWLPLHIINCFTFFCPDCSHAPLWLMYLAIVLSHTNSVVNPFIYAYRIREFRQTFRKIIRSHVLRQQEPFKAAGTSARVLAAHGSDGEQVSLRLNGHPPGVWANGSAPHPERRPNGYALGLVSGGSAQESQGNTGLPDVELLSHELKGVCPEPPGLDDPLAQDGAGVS
Outline: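 Cell-free radioligand binding on membranes from HEK293 expressing the receptor; competitive displacement read 1.5 h after dosing by filter-based scintillation counting. Primary screen in duplicate at 25 uM; actives followed in concentration series, with DMSO as baseline.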

[5] = test system: guinea pig Muscarinic, Peripheral (Mperiperal) Receptor, Non-selective Binding, gene 100379235; assay: NVS_GPCR_gMPeripheral_NonSelective: NovaScreen (NVS) G Protein-Coupled Receptor Assay for guinea pig Muscarinic, Peripheral (Mperiperal) Receptor, Non-selective Binding (AID 2283250)
Outline: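 Guinea pig bladder membranes, radioligand binding read 1 h after dosing by filter scintillation counting; loss of signal vs DMSO. Primary duplicate screen at 25 uM, then concentration-response up to 50 uM.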

**Q.** How did the outcome [1] turn out when CC1(C)C(C=C(Cl)Cl)C1C(=O)OCc1cccc(Oc2ccccc2)c1 (centres undefined) was run?
**A.** inactive

**Q.** What does the source list for O=C(c1ccc(O)cc1O)c1ccc(O)cc1O?
**A.** AC50 [2]: 4.96 µM (active); AC50 [3]: 11 µM (active); outcome [4]: inactive

**Q.** Which outcome [5] does the source give for CCCOC(=O)NCCCN(C)C here?
**A.** inactive

**Q.** What does the source list for N[C@@H](Cc1cc(I)c(Oc2ccc(O)c(I)c2)c(I)c1)C(=O)O?
**A.** AC50 [2]: 6.06 µM (active); AC50 [3]: 0.554 µM (active)

**Q.** How did the outcome [1] turn out when CCCCCCC(C)OC(=O)COc1nc(F)c(Cl)c(N)c1Cl (centres undefined) was run?
**A.** inactive

**Q.** How did the AC50 [4] turn out when CCCOC(=O)c1ccc(C(=O)OCCC)nc1 was run?
**A.** 15.2 µM (active)

**Q.** What does the source list for COC(=O)c1cccc(C)c1S(=O)(=O)NC(=O)Nc1nc(OCC(F)(F)F)nc(N(C)C)n1?
**A.** AC50 [3]: 10.4 µM (active); AC50 [4]: 6.04 µM (active)

**Q.** Cc1nn(C)c(Oc2ccccc2)c1C=NOCc1ccc(C(=O)OC(C)(C)C)cc1 was tested. Which AC50 [1] did it give?
**A.** 6.64 µM (active)

**Q.** Which outcome [3] does the source give for CCCCC(CC)COC(=O)c1ccccc1C(=O)O (centres undefined) here?
**A.** inactive

**Q.** Which outcome [1] does the source give for CCCCOC(=O)[C@@H](C)Oc1ccc(Oc2ccc(C(F)(F)F)cn2)cc1 here?
**A.** inactive
